# In PubChem BioAssay (Tox21):
# Several values for one entry are separate records, joined by “and”; a condition that tells them apart may be missing. Identical values can stand only once. More than one record can exist for a structure, and the calls need not agree. Activity calls are given as the source filed them. The call rests on the fitted dose curve.
# Test: qHTS assay to identify small molecule agonists of the estrogen related receptor (ERR) signaling pathway from Tox21 library (AID 1224849); further: nearly all actives have a fitted effect of over 15% in size
# Settings: ERR reporter cell line, ONE-Glo luciferase, 18 h; at 42.5 µM (top of the series)
# Excerpt: National Center for Advancing Translational Sciences [NCATS]
# NIH Chemical Genomics Center [NCGC]
# U.S. Environmental Protection Agency [EPA]
# National Institutes of Environmental Health Sciences [NIEHS]
# National Toxicology Program [NTP]
# Estrogen related receptors (ERRs), the first orphan nuclear receptors discovered, play an important role in the control of cellular energy metabolism. ERRs are required for high-energy production in response to the environmental challenges. ERR-alpha was also identified as an adverse marker for breast cancer progression; ERR-alpha-positive tumors have a poor prognosis. To screen and to identify environmental compounds that perturb the ERR signaling pathways could provide valuable information for potential therapeutic or preventive measures in the treatment of metabolic disease. For identifying ERR agonists, ERR cell line (provided by NTP) has been used to screen Tox21 10K library.
# The ERR cells were dispensed at 2,000 cells/5 ul/well in 1536-well white plates using a Multidrop dispenser. After the assay plates were incubated at a 37 C/5% CO2 incubator for 6 hours, 23 nL of compounds dissolved in DMSO, positive and negative controls or DMSO only was transferred to the assay plate by a pin tool. The plates were incubated at 37 C for 18 hours. 4 ul/well of One-Glo reagent was added into the assay plates using a Flying Reagent Dispenser. After 30-minute incubation at room temperature, the luminescence intensity in the plates was measured using a ViewLux plate reader.
# On the % scale 0 is the no-effect control and ±100 the full control effect.
row,Structure (SMILES),"activity change, positive = activation"
1,C[C@]12C/C(=C/O)C(=O)C[C@@H]1CC[C@@H]1[C@@H]2CC[C@@]2(C)[C@H]1CC[C@]2(C)O,-37.2% (inactive)

# Same assay, conditions: ERR reporter cell line, ONE-Glo luciferase, 18 h; at 92.4 µM (top of the series)
row,Structure (SMILES),"activity change, positive = activation"
1,C[C@]12C/C(=C/O)C(=O)C[C@@H]1CC[C@@H]1[C@@H]2CC[C@@]2(C)[C@H]1CC[C@]2(C)O,-61.4% (inactive)

# Same assay, conditions: ERR reporter cell line, ONE-Glo luciferase, 18 h; at 92.4 µM (top of the series) unless noted
row,Structure (SMILES),"activity change, positive = activation"
1,CCN1CCC2(CC1)COc1cc3c(cc12)N(C(=O)c1ccc(-c2ccc(-c4nnc(C)o4)cc2C)cc1)CC3,-74.2% (inactive)
2,CCOP(=O)(OCC)Oc1cc(C)nc(C(C)C)n1,-6.77% (inactive)
3,O=c1[nH]c(Cl)c(Cl)cc1Cl,-28.7% (inactive)
4,c1ccc(N=NNc2ccccc2)cc1,51.9% (active) and 0.0484% (inactive)
5,ClCBr,5.96% (inactive)
6,CCOC(=O)CCN(SN(C)C(=O)Oc1cccc2c1OC(C)(C)C2)C(C)C,-43.3% (inactive)
7,CCOP(=S)(OCC)Oc1cc(C)nc(N(CC)CC)n1,-21.1% (inactive)
8,O=Cc1ccccc1,7.55% (inactive)
9,CCC[CH2][Sn]([CH2]CCC)([O]C(C)=O)[O]C(C)=O,-79.9% (inactive)
10,CC(C)(C)c1ccc(OP(=O)(Oc2ccccc2)Oc2ccccc2)cc1,-31.3% (inactive)
11,CN1C(=O)[C@@H](NC(=O)c2cc3ccccc3[nH]2)N=C(c2ccccc2)c2ccccc21,-21.2% [at 42.5 µM] (inactive)
12,N#Cc1sc2c(=O)c3ccccc3c(=O)c=2sc1C#N,-74.5% (inactive)
13,Nc1cc(Cl)ccc1Cl,-0.0267% (inactive)
14,COP(=S)(OC)Oc1ccc([N+](=O)[O-])c(C)c1,-19.2% (inactive)
15,Oc1ccc2[nH]cc(CCCCN3CC=C(c4ccccc4)CC3)c2c1,-32.1% [at 42.5 µM] (inactive)
16,C#CCC1=C(C)C(OC(=O)C2C(C=C(C)C)C2(C)C)CC1=O (stereo not given),-46% (inactive)
17,c1ccc(Nc2ccc(Nc3ccccc3)cc2)cc1,-22.9% (inactive)
18,BrCC(Br)(Br)Br,15.6% (inactive)
19,CCOP(=S)(OCC)SC(CCl)N1C(=O)c2ccccc2C1=O (stereo not given),-14.9% (inactive)

row,Structure (SMILES),"activity change, positive = activation"
1,Oc1cc(Cl)c(Cl)c(Cl)c1Cl,-60.7% (inactive)
2,C=C(C)C(=O)[O][Sn]([CH2]CCC)([CH2]CCC)[CH2]CCC,-73.3% (inactive)
3,Cc1ccn2nc(S(=O)(=O)Nc3c(F)cccc3F)nc2n1,1.87% (inactive)
4,N#Cc1c2ccccc2cc2ccccc12,3.94% (inactive)
5,CC(=O)[O][Sn]([c]1ccccc1)([c]1ccccc1)[c]1ccccc1,-74% (inactive)
6,Cc1cc2c3c(c1)C(c1ccccc1)=N[C@@H](NC(=O)c1ccncc1)C(=O)N3CC2,-15.6% (inactive)
7,CCCCCCCCCCCCCCn1cc[n+](C)c1,-74.5% (inactive) and -73.1% (inactive) and -26.1% (inactive)
8,CC(C)N(C(=O)CCl)c1ccccc1,-77.7% (inactive) and -74.7% (inactive)
9,ClC1(Cl)C2(Cl)C3(Cl)C4(Cl)C(Cl)(Cl)C5(Cl)C3(Cl)C1(Cl)C5(Cl)C24Cl (stereo not given),2.52% (inactive)
10,C[C@H]1[C@H](c2ccc(Cl)cc2)SC(=O)N1C(=O)NC1CCCCC1,-41.4% (inactive)
11,Cc1c([N+](=O)[O-])c(C)c([N+](=O)[O-])c(C(C)(C)C)c1[N+](=O)[O-],-4.01% (inactive)
12,CN1CCc2cc3c(cc2C1O)OCO3 (stereo not given),0.659% (inactive)
13,CN=C=O,0.484% (inactive)
14,CC(Cc1ccc2c(c1)OCO2)NO (stereo not given),-3.14% (inactive)
15,CCCCN(CCCC)C(=S)[S-].CCCCN(CCCC)C(=S)[S-].[Ni+2],-0.422% [at 42.5 µM] (inactive)
16,CCCCCON=O,-5.1% (inactive)
17,COC(=O)C(C)N(C(=O)c1ccco1)c1c(C)cccc1C (stereo not given),-15.8% (inactive)
18,CC(C)=CC1C(C(=O)OC(C#N)c2cccc(Oc3ccccc3)c2)C1(C)C (stereo not given),-9.74% (inactive)
19,CSSC,-6.7% (inactive)
